# Source: PubChem BioAssay
# This is a sample that favours compounds with a hit; in the whole collection about 3.5% have one here.
# GPR151 activ: activators of human GPR151; Q8TDV0; PathHunter beta-arrestin GPR151 cells, luminescence; activation, % at 11.2 µM; 650,000 tested, 1% active; AID 1508602; in the data active = activation above about 4.9%
# FBW7 act: activators of human E3 ligase FBW7; Q969H0; AlphaScreen FBW7–phospho-cyclin E peptide binding, activator screen; normalized activity (activation), % at 26.1 µM; 650,000 tested, 0.13% active; AID 1259310; in the data active = normalized activity above about 1.9%;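 also: purified mutant Fbw7 with reduced substrate affinity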
# TEAD-YAP inh: TEAD-YAP interaction inhibition. HEK-TIYL cells, TEAD-Gal4/YAP UAS-luciferase luminescence. inhibition, % at 9.12 µM. 640,000 tested, 1.4% active. AID 1259422; in the data active = inhibition above about 32%
# MITF primary: human MITF inhibition, primary screen | 650,000 tested, 0.91% active | inhibition, % at 2.6 µM | AlphaScreen MITF homodimerization, bead proximity signal | O75030; in the data active = inhibition above about 50%
# GPR151 conf act: human GPR151 activation, confirmation screen. shares compounds with GPR151 activ. GPR151 PathHunter beta-arrestin cells, luminescence, 90 min; % of EA-reagent control over plate median. activation, % at 11.2 µM. 6,700 tested, under 10 active;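 active = mean percent activation across replicates above the confirmation screen cutoff of 4.91%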
# GPR119 ag: GPR119 activation, counter-screen for GPR151 activators. activation, % at 11.2 µM. AID 1508611. shares compounds with GPR151 activ. 6,700 tested, 0.3% active. GPR119 PathHunter beta-arrestin cells, luminescence, 90 min; 0 = compound-well median, 100 = enzyme-acceptor control;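 active = mean percent activation in the counterscreen above 29.09%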;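 also: counterscreen on off-target GPR119 to flag nonselective hits from the GPR151 activator screen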
# Target sequence (Q8TDV5 whole entry, looked up): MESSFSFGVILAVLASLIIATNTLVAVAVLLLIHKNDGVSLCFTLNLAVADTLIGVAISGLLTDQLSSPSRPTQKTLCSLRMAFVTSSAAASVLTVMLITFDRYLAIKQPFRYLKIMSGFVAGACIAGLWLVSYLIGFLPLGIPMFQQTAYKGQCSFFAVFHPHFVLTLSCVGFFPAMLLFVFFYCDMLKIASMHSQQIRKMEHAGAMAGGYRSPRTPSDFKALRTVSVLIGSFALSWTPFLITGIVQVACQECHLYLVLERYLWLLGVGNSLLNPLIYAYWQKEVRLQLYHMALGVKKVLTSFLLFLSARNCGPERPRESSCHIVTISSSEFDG
# Hits are given with their value; i = inactive; nt = no result given.
SMILES,GPR151 activ,FBW7 act,TEAD-YAP inh,MITF primary,GPR151 conf act,GPR119 ag
O=C(O)c1ccc(C(=O)c2ccc3c(c2)C(=O)N(c2ccccn2)C3=O)cc1,i,i,i,i,nt,nt
O=Cc1cn(CC(=O)NCCOc2ccc(Cl)cc2)c2ccccc12,i,i,i,i,nt,nt
CCC(=O)/C=C1/Sc2ccc(OC)cc2N1CCO,i,i,i,i,nt,nt
Cc1ccc(Cc2cnc(NC(=O)CCCOc3ccc(Cl)cc3)s2)cc1,i,i,i,i,nt,nt
COC(=O)c1ccc2c(=O)n(Cc3ccc(C(=O)NC4CCCCCC4)cc3)c(=S)[nH]c2c1,6.0,i,i,i,i,i
CCOc1ccc(C2CC(=O)c3c([nH]c(C(=O)OC)c3C)C2)cc1OC (stereo not drawn),i,i,i,i,nt,nt
CC(O)(C#Cc1ccccc1)c1ccccc1 (stereo not drawn),i,i,i,i,nt,nt
CC1CCN(C(=O)Cn2cnc3c(nnn3Cc3ccccc3F)c2=O)CC1,i,i,i,i,nt,nt
CCOC(=O)C1CCN(Cc2c(NC(=O)c3ccco3)sc(C)c2C)CC1,i,i,i,i,nt,nt
NC(=O)CCC/C=C\C[C@@H]1[C@@H](/C=C/[C@@H](O)CCc2ccccc2)[C@H](O)C[C@@H]1O,7.0,nt,nt,i,i,i
Cc1ccc(-c2ncn(-c3ccc(Nc4ncc5cccc(-c6ccc7c(c6)OCO7)c5n4)cc3)n2)cn1,i,i,i,i,nt,nt
O=C(CCCCC(=O)Nc1ccc(F)cc1F)Nc1ccc(F)cc1F,i,i,i,i,nt,nt
COc1ccc(CNC(=O)CCc2c(C)nc3c(c(C)nn3C(C)(C)C)c2C)cc1,7.2,i,i,i,i,i
O=C(Cc1ccc(NC2=NC3CS(=O)(=O)CC3S2)cc1)NCCN1CCOCC1 (stereo not drawn),i,i,i,i,nt,nt
CCOc1ccc(N2CC(C(=O)Nc3ccc(Br)cc3CC)CC2=O)cc1 (stereo not drawn),4.9,i,i,i,i,i
CCOc1ccccc1-c1nnc(SCC(=O)NCc2ccccc2)o1,6.9,i,i,i,i,i
COc1ccc(/C(=N/O)c2nccc3cc(OC)c(OC)cc23)cc1OC,i,i,i,i,nt,nt
O=C(COc1ccccc1[N+](=O)[O-])N/N=C/c1ccccc1Cl,22.2,i,i,i,i,i
CCOC(=O)c1ccccc1NC(=O)C(C)N(c1ccc(C)cc1)S(C)(=O)=O (stereo not drawn),5.9,i,i,i,i,i
Cc1cc(Cl)ccc1OCC(=O)Nc1ccc(-c2nc3cccnc3o2)cc1,i,i,i,i,nt,nt
COc1ccc(S(=O)(=O)Oc2cccc(C=C3C(=O)NC(=O)NC3=O)c2)cc1,6.1,i,i,i,i,i
O=C(Nc1cc(-c2cccs2)nn1CCO)C1c2ccccc2Oc2ccccc21,8.0,i,i,i,i,i
CCCCCCOc1ccc(/C=N/n2cnnc2)cc1,6.8,i,i,i,i,i
CN(C)/C=C/C=C1\CCc2ccccc2C1=O,i,i,i,i,nt,nt
CSC1=C(C#N)C(c2ccc3c(c2)OCO3)CC(=O)N1 (stereo not drawn),5.1,i,i,i,i,i
SMILES,GPR151 activ,FBW7 act,TEAD-YAP inh,MITF primary,GPR151 conf act,GPR119 ag
O=C(Nc1ccc([N+](=O)[O-])cc1Cl)c1cc(Br)ccc1O,i,i,i,i,nt,nt
COc1cc(-c2nc(-c3ccccc3)c(-c3cccs3)[nH]2)cc(OC)c1OC,5.0,i,i,i,i,i
NC(=O)c1cc2cc(Cl)ccc2oc1=Nc1ccccc1,5.8,i,i,i,i,i
COCCN1C(=O)CC[C@@]23C1=NC(C(=O)OC)=C(C(=O)OC)[C@@H]2N(C)c1ccccc13,6.9,i,nt,i,i,i
Cc1cc(C)cc(N=C2NC(=O)/C(=C/c3ccc(OCc4ccc(Br)cc4)cc3)S2)c1,5.7,i,i,i,i,i
COc1cccc(-c2ccc(=O)n(CC(=O)Nc3ccc(Cl)c(C(F)(F)F)c3)n2)c1,18,i,i,i,i,i
COc1ccc(Cn2c(=O)[nH]c3c(C(N)=O)nc(-c4ccc(C)c(C)c4)nc32)cc1,5.0,i,i,i,i,i
Cc1cccc(OCCCN2CCOCC2)c1C,5.1,i,i,i,i,i
CCOC(=O)c1cccc(NC(=O)c2ccccc2OCC)c1,5.5,i,i,i,i,i
CC(=O)N1N=C(c2ccc3nccnc3c2)CC1c1ccccc1 (stereo not drawn),5.9,i,i,i,i,i
COc1cc(OC)cc(C(=O)N2CCN(C3CCCCC3)CC2)c1,5.0,i,i,i,i,i
CCC(C(=O)Nc1cc(C)ccc1C)n1nnc(C(=O)OC)c1C(=O)OC (stereo not drawn),i,i,i,i,nt,nt
COc1cc(C(=O)Nc2ccc3oc(-c4ccc(Br)cc4)nc3c2)cc(OC)c1OC,i,i,i,i,nt,nt
COc1cccc(C2c3c(oc4ccccc4c3=O)C(=O)N2CCO)c1 (stereo not drawn),8.0,i,i,i,i,i
COc1ccc(S(=O)(=O)NCC(c2ccc3c(c2)CCN3C)N2CCN(C)CC2)cc1 (stereo not drawn),i,i,i,i,nt,nt
Cc1cc(NCc2cccc(C(F)(F)F)c2)nc(Nc2ccc(C(F)(F)F)cc2)n1,i,i,i,i,nt,nt
CCN1CCN(C2CCN(Cc3cc(OC)c(OC)c(OC)c3)CC2)CC1,i,i,i,i,nt,nt
COc1cccc(/C=C/c2nc3ccccc3c(=O)n2-c2ccc(NC(C)=O)cc2)c1OC,5.6,i,i,i,i,i
CN1CCN(c2nc(NC3CCCCC3)c3ccccc3n2)CC1,11.8,i,i,i,i,i
COc1ccc(C2=NN(C(C)=O)C(c3ccccc3)C2)cc1OC (stereo not drawn),i,i,i,i,nt,nt
c1ccc(Nc2ncnc3nc(N4CCc5ccccc5C4)[nH]c23)cc1,6.0,i,i,i,i,i
COc1ccc(N2CCN(S(=O)(=O)c3ccc(C)cc3)CC2)c([N+](=O)[O-])c1,i,i,i,i,nt,nt
CC(C)(C)c1ccc(OCC(O)CN2CCN(Cc3ccc4c(c3)OCO4)CC2)cc1 (stereo not drawn),i,i,i,i,nt,nt
COc1ccc(C=O)cc1Cn1cnc([N+](=O)[O-])n1,5.5,i,i,i,i,i
CSc1nc2sccn2c(=O)c1C(=O)NC1CCC(O)CC1 (stereo not drawn),6.8,i,i,i,i,i
SMILES,GPR151 activ,FBW7 act,TEAD-YAP inh,MITF primary,GPR151 conf act,GPR119 ag
Cc1cc(C)c(CN2CCN(C3CCN(C(C)C)CC3)C(CCO)C2)cc1C (stereo not drawn),i,i,i,i,nt,nt
Cc1cc(C(=O)Nc2ccc(S(=O)(=O)N3CCN(C)CC3)cc2)cs1,i,i,i,i,nt,nt
Cc1ccc2onc(CNC(=O)N3CCCC(C)C3)c2c1 (stereo not drawn),6.9,i,i,i,i,i
CSc1cccc(CN2CCN(Cc3ccccc3F)C(CCO)C2)c1 (stereo not drawn),13,i,i,i,i,i
O=C1N[C@@H](Cc2ccc(O)cc2)C(=O)N2CCN(C(=O)OCc3ccccc3)C[C@H]12,i,i,i,i,nt,nt
Cc1c(Br)c(C(F)(F)F)nn1CC(=O)Nc1cccc(O)c1,10.0,i,i,i,i,i
